# Measured values as given in PubChem BioAssay AID1159537 (DiRusso Lab, Biochemistry Department, University of Nebraska, 2015).
# Among all 44,000 compounds or so, about 370 (0.84%) were called active. How the calls were made is not given here. For the sample, actives were picked, then their nearest neighbours and some compounds at random.
# Experiment: inducers of TAG accumulation in Chlamydomonas, primary screen, qHTS, Chlamydomonas reinhardtii (AID 1159537);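 further: hits raise Nile Red signal meaning more stored TAG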
# Details: Nile Red fluorescence, 72 h, screened at 10 µM (by protocol)
row,Structure (SMILES),outcome
1,O=[N+]([O-])c1ccccc1OCCCCN1CCCCC1,inactive
2,Cc1ccc(CN2CCOCC2)c(C)c1,inactive
3,C=CCn1c(=O)c(C2=NS(=O)(=O)c3ccccc3N2)c(O)c2ccccc21,inactive
4,O=C1CC(N2CCCCCC2)C(=O)N1c1ccccc1 (stereo unspecified),inactive
5,CCc1ccc(OCCN2CCCC(C)C2)cc1 (stereo unspecified),inactive
6,COc1cc(C(=O)Nc2sc3c(c2C(N)=O)CCC3)cc(OC)c1OC,inactive
7,Cc1cccc(NC(=O)c2ccc(Cl)c(Cl)c2)c1C,inactive
8,Cc1ccc2oc(-c3ccc(C)c(N)c3)nc2c1,inactive
9,Cc1ccc(N2CCN(C3CCCCCC3)CC2)cc1,active
10,COc1ccc(-c2cc(C(=O)Nc3cccnc3)c3ccccc3n2)cc1,inactive
11,NC(=O)CCSc1ccc(Cl)cc1,inactive
12,Cc1cc(C)c(NC(=O)c2ccc(F)cc2)c(C)c1,inactive
13,O=C(COc1ccc(Br)cc1)N1CCN(c2ccccc2F)CC1,inactive
14,CC(=O)c1nc2cc([N+](=O)[O-])ccc2n1Cc1ccccc1,active
15,Cc1ccc(C(=O)N2CCN(c3ccccc3)CC2)cc1,inactive
16,CC(=O)Nc1ccc(CN2CCOCC2)cc1,inactive
17,Cc1cc(=O)[nH]c(SCc2ccc(Cl)cc2)n1,inactive
18,CC(=O)c1cc2c(cc1NC(=O)c1ccccc1Cl)OCCO2,inactive
19,O=S(=O)(CCc1ccccc1)Nc1ccccc1,inactive
20,Fc1ccccc1OCCN1CCCC1,inactive
21,COc1ccc(OC)c(NC(=O)CC2CCCCC2)c1,inactive
22,Cc1ccc(OCCOCCN2CCN(C)CC2)c(Br)c1,inactive
23,Nc1cc(-c2ccccc2)nn1-c1ccccc1,inactive
24,CCOc1ccc(C(=O)NCCc2ccc(F)cc2)cc1,inactive
25,O=C(NCc1cccnc1)C(O)(c1ccccc1)c1ccccc1,inactive
26,CC(=O)c1ccc(NC(=O)c2ccc(CN(c3ccccc3)S(C)(=O)=O)cc2)cc1,inactive

row,Structure (SMILES),outcome
1,Cc1cccc(OCC(=O)Nc2cc(-c3nc4ncccc4o3)ccc2C)c1,inactive
2,COc1ccc(/C=C(/NC(=O)c2ccco2)C(=O)Nc2ccc([N+](=O)[O-])cc2)cc1,inactive
3,O=C(NCc1cccnc1)C(CCO)Sc1nc2sc3c(c2c(=O)[nH]1)CCCC3 (stereo unspecified),inactive
4,Cn1c(SCC(=O)Nc2ccccc2)nc2ccccc21,inactive
5,CS(=O)(=O)N(CC(=O)N1CCCCCC1)c1cccc(Cl)c1Cl,inactive
6,Cc1cccc(C)c1OCC(=O)Nc1ccc([N+](=O)[O-])cc1,inactive
7,O=C(COc1ccc(Br)cc1)Nc1ccc(N2CCOCC2)cc1,inactive
8,COc1ccc(Nc2nc(Nc3ccc(OC)cc3)nc(N3CCNCC3)n2)cc1,inactive
9,Cc1ccc(OCCOCCN2CCOCC2)c([N+](=O)[O-])c1,active
10,COc1ccc(C2C(=C(O)c3ccc(C)cc3)C(=O)C(=O)N2c2ccccn2)cc1 (stereo unspecified),inactive
11,NC(=O)c1ccc2[nH]c3c(c2c1)CCCC3,inactive
12,O=C(COc1ccc(Cl)cc1)Nc1ccc(F)c(F)c1,inactive
13,OCCN(Cc1ccccc1)Cc1ccc(-c2ccccc2)cc1,inactive
14,NCCNc1ccc([N+](=O)[O-])c(N2CCCCC2)c1,inactive
15,O=S(=O)(NCCN1CCOCC1)c1ccc(I)cc1,inactive
16,CCCc1ccc(OCC(O)CN2CCN(CCO)CC2)cc1 (stereo unspecified),inactive
17,CCC1CCC(N2CCN(CC)CC2)CC1 (stereo unspecified),active
18,O=C(c1ccc(C#CC2(O)CCCCC2)cc1)N1CCN(c2ccccc2Cl)CC1,inactive
19,Clc1ccc(OCCCCN2CCOCC2)c(Br)c1,active
20,O=C(O)Cn1c2ccccc2c2cc([N+](=O)[O-])ccc21,inactive
21,O=C(c1ccc(CN2CCOCC2)cc1)N(Cc1ccccc1)Cc1ccccc1,active
22,CN1CCN(C(=O)c2sc3cc(Cl)ccc3c2Cl)CC1,active
23,Cc1cc(OCCCCN2CCOCC2)ccc1C(C)C,active
24,CC(=O)N(c1ccccc1)C1CC(C)Nc2ccccc21 (stereo unspecified),inactive
25,O=C(NCCCN1CCOCC1)c1ccccc1Br,inactive
26,O=C(C1=C(O)C(=O)N(c2ncccn2)C1c1cccc([N+](=O)[O-])c1)c1ccco1 (stereo unspecified),inactive

row,Structure (SMILES),outcome
1,Clc1ccc(-c2nnc3ccc(NCc4ccccc4)nn23)cc1,inactive
2,CCc1cccc(C)c1NC(=O)c1cc(OC)cc(OC)c1,inactive
3,C(=C\c1ccccc1)/CN1CCN(CC2CCCCC2)CC1,active
4,O=C(Nc1ccc(OCC(=O)N2CCOCC2)cc1)c1cc(F)c(F)cc1Cl,inactive
5,O=C1CC(N2CCN(c3ccccc3O)CC2)C(=O)N1c1ccc(Br)cc1 (stereo unspecified),inactive
6,O=C(NCC1CCNCC1)C(=O)NC1CCCCC1,inactive
7,COC(=O)NC(c1ccc(Br)cc1)C(Cl)(Cl)Cl (stereo unspecified),inactive
8,O=C(Nc1cccc(Cl)c1)Nc1ccccn1,inactive
9,O=C(c1cccc([N+](=O)[O-])c1)c1ccc2c(c1)C(=O)N(c1nccs1)C2=O,inactive
10,COc1ccc(Cl)cc1N(CC(=O)NCC1CCCO1)S(C)(=O)=O (stereo unspecified),inactive
11,CC(=O)NC1=C(N2CCN(Cc3ccccc3)CC2)C(=O)c2ccccc2C1=O,active
12,Cc1ccc(NS(=O)(=O)c2ccc(C(C)(C)C)cc2)cn1,inactive
13,CS(=O)(=O)N(Cc1ccc(C(=O)Nc2cccnc2)cc1)c1ccccc1,inactive
14,CCOc1ccc(N2C(=O)CC(SCC(=O)Nc3ccc(F)cc3)C2=O)cc1 (stereo unspecified),inactive
15,CCOc1ccc(-c2cc(C(=O)NCc3ccccn3)c3ccccc3n2)cc1,inactive
16,O=C1CCC(=O)N1c1ccc(S(=O)(=O)c2ccc(N3C(=O)CCC3=O)cc2)cc1,inactive
17,O=C(O)c1sc2cc(F)ccc2c1Cl,inactive
18,CCOc1ccc(CN2CCCN(C)CC2)cc1,inactive
19,Cc1cc(N/C=C/C(=O)c2cccs2)no1,inactive
20,O=C(COc1ccc([N+](=O)[O-])cc1)Nc1cccc(Br)c1,inactive
21,NC(=O)c1sc2cc([N+](=O)[O-])ccc2c1Cl,inactive
22,COCCN1C(=O)C(O)=C(C(=O)c2ccc(C)o2)C1c1cccc(Cl)c1 (stereo unspecified),inactive
23,CCC(=O)Nc1ccccc1C(=O)N1CCN(Cc2ccccc2)CC1,inactive
24,CCc1ccc(OCC(=O)Nc2ccc(F)cc2)cc1,inactive
25,O=C(c1ccc([N+](=O)[O-])cc1)N1CCN(C2CCCC2)CC1,inactive
26,O=C(CCN1CCCC1)Nc1ccc2c(c1)CCC2,inactive

row,Structure (SMILES),outcome
1,CC(=O)c1ccc(NC(=O)COc2ccc(Br)c(C)c2)cc1,inactive
2,COc1ccccc1OCCNc1cc(N2CCOCC2)ccc1[N+](=O)[O-],inactive
3,COc1c(S(=O)(=O)NCc2ccncc2)ccc(Cl)c1Cl,inactive
4,Cc1ccccc1-c1nc(-c2ccncc2)no1,inactive
5,CC(C)COc1ccc(C(=O)Nc2ccc([N+](=O)[O-])cc2Cl)cc1,inactive
6,COc1ccccc1CN(C)C1CCN(C)CC1,inactive
7,COc1ccccc1N1CCN(S(=O)(=O)c2cccc3cccnc23)CC1,inactive
8,Cn1c(SCC(=O)Nc2cccc([N+](=O)[O-])c2)nc2ccccc21,inactive
9,CCc1ccc(NC(=O)Nc2ccccc2)cc1,inactive
10,COc1ccc(Cl)cc1NC(=O)CSc1nc2ncccc2[nH]1,inactive
11,CC1CCN(c2ccc(C(=O)O)cc2[N+](=O)[O-])CC1,inactive
12,COc1ccc(C(O)=C2C(=O)C(=O)N(CCN3CCOCC3)C2c2ccncc2)cc1C (stereo unspecified),inactive
13,CC(=O)Nc1ccc(NC(=O)c2ccc(F)cc2)cc1,inactive
14,O=C1CC(NCCc2ccccc2)C(=O)N1c1ccc(F)cc1 (stereo unspecified),inactive
15,Clc1ccccc1OCCCCN1CCOCC1,active
16,NC(=O)c1c(NC(=O)COc2ccc([N+](=O)[O-])cc2)sc2c1CCCC2,inactive
17,COc1ccccc1CNC1CCC(C)C1 (stereo unspecified),inactive
18,O=C(O)c1ccc(C(=O)O)c(S(=O)(=O)c2cc(C(=O)O)ccc2C(=O)O)c1,inactive
19,O=C(Nc1ccccc1F)C1CC(=O)N(c2ccccc2F)C1 (stereo unspecified),inactive
20,Cc1cccc(NC(=O)C(=O)NC(C)c2ccccc2)c1 (stereo unspecified),inactive
21,CC1=C(C(=O)Nc2ccc(C)cn2)C(c2cccc(Cl)c2Cl)C2=C(CCCC2=O)N1 (stereo unspecified),inactive
22,Clc1ccc(OCCOCCN2CCCC2)c(Br)c1,active
23,O=S(=O)(Nc1cccc(O)c1)c1ccc(-c2ccccc2)cc1,inactive
